According to PubChem BioAssay:
Where “and” joins values, the source holds several entries; their conditions need not be identical. Identical values can stand only once. Calls of active or inactive are those of the source. Unless noted, no rule for the calls is given here.

Columns and labels:
[1] = system: Hepatitis C virus NS3 helicase; experiment: HCV NS3 helicase inhibitors, primary screen, biochemical, fluorescence polarization, LOPAC1280 library (AID 687035; in the data active = inhibition above about 37%); details: Purified HCV NS3 helicase, Cy5-dT15 ssDNA binding fluorescence polarization; stronger effect = higher value; concentration not given here
[2] = Cy5 fluorescence quenching or enhancement artefacts, artefact control for HCV NS3 helicase inhibitor project, biochemical, LOPAC1280 (AID 687037); details: Cy5-DNA-NS3h complex fluorescence interference counterscreen
[3] = stimulators of nuclear beta-catenin in C2C12, primary screen, imaging, WNT3A-conditioned medium, mouse C2C12, NPC library (AID 1117326; in the data active = nuclear beta-catenin stimulation mostly above about 4.2%, no sharp cut-off; inactive = mostly below about 10%); details: stronger effect = higher value
[4] = kinase inhibitors against Plasmodium liver-stage infection, cell-based, known kinase inhibitor set, luminescence, hepatoma host viability (AID 624392); details: Plasmodium liver stage in hepatoma cells, luciferase luminescence, concentration not given here; liver cell % of control: measured here: host liver cell viability; parasite % of control: stronger effect = lower value;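 also: infected cells incubated roughly two days before readout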
[5] = Cy5 fluorescence interference with SSB-bound oligo, artefact control for HCV NS3 helicase inhibitor project, biochemical, NIH Clinical Collection, E. coli SSB (AID 743268)
[6] = system: Hepatitis C virus NS3 helicase; experiment: HCV NS3 helicase inhibitors, primary screen, biochemical, fluorescence polarization, NIH Clinical Collection (AID 743270); details: NS3 helicase binding to Cy5-dT15 DNA, stronger effect = higher value, concentration not given here
[7] = target: Single-stranded DNA-binding protein (Escherichia coli (strain K12)) (UniProt P0AGE0); experiment: E. coli SSB displacement from DNA, counter-screen for HCV NS3 helicase inhibitor project, biochemical, fluorescence polarization, NIH Clinical Collection (AID 743271; in the data active = inhibition above about 28%); details: stronger effect = higher value, concentration not given here
[8] = fluorescence interference in NS3h assay format, artefact control for HCV NS3 helicase inhibitor project, biochemical, NIH Clinical Collection (AID 743272); details: fluorescence interference counterscreen, stronger effect = lower value;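 also: HCV NS3 helicase with a Cy5 labelled single stranded DNA probe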
[9] = system: Neuropilin-2 / VEGF-C interaction (human); experiment: inhibitors of NRP2–VEGF-C binding, biochemical, microplate binding format, z-score (AID 743281); details: microplate NRP2/VEGF-C binding assay; stronger effect = lower value

For CN(C)C(=O)Oc1cccc([N+](C)(C)C)c1, which inhibition [1] is on record?
The inhibition was -5% (inactive).

And the fluorescence ratio (interference) [2]?
The fluorescence ratio (interference) was 1 (inactive).

And the nuclear beta-catenin stimulation ([3]; at 10 µM)?
Its nuclear beta-catenin stimulation is 1% (inactive).

And the nuclear beta-catenin stimulation ([3]; stimulation, at 2 µM)?
The nuclear beta-catenin stimulation was 5.2%.

For NC(=O)c1ncn([C@@H]2O[C@H](CO)[C@@H](O)[C@H]2O)c1O, which inhibition [1] is on record?
The inhibition was -3% (inactive).

And the fluorescence ratio (interference) [2]?
Its fluorescence ratio (interference) is 1 (inactive).

And the nuclear beta-catenin stimulation ([3]; at 10 µM)?
The nuclear beta-catenin stimulation was 3% (inactive).

What about the nuclear beta-catenin stimulation ([3]; stimulation, at 2 µM) of the same compound?
The nuclear beta-catenin stimulation was 2.4%.

Which inhibition [1] does the source give for N[C@@H](Cc1ccc(O)c(O)c1)C(=O)O here?
The inhibition was 1% (inactive).

What about the fluorescence ratio (interference) [2] of the same compound?
Its fluorescence ratio (interference) is 1 (inactive).

What about the nuclear beta-catenin stimulation ([3]; at 10 µM) of the same compound?
Its nuclear beta-catenin stimulation is 1% (inactive).

What about the nuclear beta-catenin stimulation ([3]; stimulation, at 2 µM) of the same compound?
The nuclear beta-catenin stimulation was -0.9%.

Which inhibition [1] does the source give for CCN(CC)CCOCCOC(=O)C1(c2ccccc2)CCCC1 here?
The inhibition was 0% (inactive).

What about the fluorescence ratio (interference) [2] of the same compound?
Its fluorescence ratio (interference) is 1 (inactive).

What about the nuclear beta-catenin stimulation ([3]; at 10 µM) of the same compound?
The nuclear beta-catenin stimulation was -0.6% (inactive).

What about the nuclear beta-catenin stimulation ([3]; stimulation, at 2 µM) of the same compound?
The nuclear beta-catenin stimulation was -0.4%.

For NC(CO)C(=O)NNCc1ccc(O)c(O)c1O (stereo not drawn), which inhibition [1] is on record?
Its inhibition is 1% (inactive).

What about the fluorescence ratio (interference) [2] of the same compound?
The fluorescence ratio (interference) was 1 (inactive).

What about the nuclear beta-catenin stimulation ([3]; at 10 µM) of the same compound?
Its nuclear beta-catenin stimulation is 13.1% (inactive).

What about the nuclear beta-catenin stimulation ([3]; stimulation, at 2 µM) of the same compound?
Its nuclear beta-catenin stimulation is 3.8%.

For CCOC(=O)C1=C[C@]2(CC)CCCN3CCc4c(n1c1ccccc41)[C@@H]32, which inhibition [1] is on record?
Its inhibition is -2% (inactive).

And the fluorescence ratio (interference) [2]?
The fluorescence ratio (interference) was 1 (inactive).

And the nuclear beta-catenin stimulation ([3]; at 10 µM)?
The nuclear beta-catenin stimulation was 0.9% (inactive).

What about the nuclear beta-catenin stimulation ([3]; stimulation, at 2 µM) of the same compound?
The nuclear beta-catenin stimulation was -0.3%.

What does the source list for O=C(c1ccc(F)cc1)C1CCN(CCn2c(=O)[nH]c3ccccc3c2=O)CC1?
inhibition [1]: 2% (inactive); fluorescence ratio (interference) [2]: 1 (inactive); nuclear beta-catenin stimulation ([3]; at 10 µM): 0.6% (inactive); nuclear beta-catenin stimulation ([3]; stimulation, at 2 µM): -1.2%

Which inhibition [1] does the source give for C[C@](N)(Cc1ccc(O)c(O)c1)C(=O)O here?
Its inhibition is -3% (inactive).

And the fluorescence ratio (interference) [2]?
The fluorescence ratio (interference) was 1 (inactive).

And the nuclear beta-catenin stimulation ([3]; at 10 µM)?
The nuclear beta-catenin stimulation was 2.9% (inactive).

And the nuclear beta-catenin stimulation ([3]; stimulation, at 2 µM)?
The nuclear beta-catenin stimulation was 1.2%.

For CCCN(CCC)C(=O)C(CCC(=O)O)NC(=O)c1ccccc1 (stereo not drawn), which inhibition [1] is on record?
The inhibition was -4% (inactive).

What about the fluorescence ratio (interference) [2] of the same compound?
Its fluorescence ratio (interference) is 0.9 (inactive).

What about the nuclear beta-catenin stimulation ([3]; at 10 µM) of the same compound?
Its nuclear beta-catenin stimulation is -0.6% (inactive).

What about the nuclear beta-catenin stimulation ([3]; stimulation, at 2 µM) of the same compound?
The nuclear beta-catenin stimulation was 0.3%.

What does the source list for NC/C=C/C(=O)O?
inhibition [1]: -5% (inactive); fluorescence ratio (interference) [2]: 1 (inactive); nuclear beta-catenin stimulation ([3]; at 10 µM): 0.3% (inactive); nuclear beta-catenin stimulation ([3]; stimulation, at 2 µM): 1.6%

With COC(=O)Nc1nc2ccc(C(=O)c3cccs3)cc2[nH]1 as the compound, how does the inhibition [1] read?
The inhibition was -5% (inactive).

What about the fluorescence ratio (interference) [2] of the same compound?
The fluorescence ratio (interference) was 0.9 (inactive).

What about the nuclear beta-catenin stimulation ([3]; at 10 µM) of the same compound?
The nuclear beta-catenin stimulation was 80.4% (active).

What about the nuclear beta-catenin stimulation ([3]; stimulation, at 2 µM) of the same compound?
The nuclear beta-catenin stimulation was 81.3%.

Which liver cell % of control [4] does the source give for COc1cc2c(Nc3ccc(Br)cc3F)ncnc2cc1OCC1CCN(C)CC1 here?
Its liver cell % of control is 42.4% and 45.4% and 52%.

What about the parasite % of control [4] of the same compound?
Its parasite % of control is 0.285% (inactive) and 8.38% (inactive) and 117% (inactive).

And the nuclear beta-catenin stimulation ([3]; at 10 µM)?
Its nuclear beta-catenin stimulation is -0.3% (inactive).

And the nuclear beta-catenin stimulation ([3]; stimulation, at 2 µM)?
The nuclear beta-catenin stimulation was -0.9%.

Which results are given for COCCc1ccc(OCC(O)CNC(C)C)cc1 (stereo not drawn)?
inhibition [1]: 1% (inactive); fluorescence ratio (interference) [2]: 1 (inactive); nuclear beta-catenin stimulation ([3]; at 10 µM): 0.8% (inactive); nuclear beta-catenin stimulation ([3]; stimulation, at 2 µM): 1.6%

With Cc1ccccc1N1C(=O)c2cc(S(N)(=O)=O)c(Cl)cc2NC1C (stereo not drawn) as the compound, how does the inhibition [1] read?
Its inhibition is 1% (inactive).

What about the fluorescence ratio (interference) [2] of the same compound?
The fluorescence ratio (interference) was 1 (inactive).

What about the nuclear beta-catenin stimulation ([3]; at 10 µM) of the same compound?
The nuclear beta-catenin stimulation was -0.4% (inactive).

What about the nuclear beta-catenin stimulation ([3]; stimulation, at 2 µM) of the same compound?
Its nuclear beta-catenin stimulation is 1.1%.

Which results are given for CCn1cc(C(=O)O)c(=O)c2cc(F)c(N3CCNC(C)C3)c(F)c21 (stereo not drawn)?
inhibition [1]: -1% (inactive); fluorescence ratio (interference) [2]: 1 (inactive); nuclear beta-catenin stimulation ([3]; at 10 µM): 1.8% (inactive); nuclear beta-catenin stimulation ([3]; stimulation, at 2 µM): 1.2%

For CC(=O)NS(=O)(=O)c1ccc(N)cc1, which fluorescence ratio [5] is on record?
Its fluorescence ratio is 1.03 (inactive).

What about the inhibition [6] of the same compound?
Its inhibition is -5% (inactive).

And the inhibition [7]?
The inhibition was -5.05% (inactive).

What about the fluorescence ratio [8] of the same compound?
Its fluorescence ratio is 1.01 (inactive).

What about the nuclear beta-catenin stimulation ([3]; at 10 µM) of the same compound?
The nuclear beta-catenin stimulation was -0.3% (inactive).

What about the nuclear beta-catenin stimulation ([3]; stimulation, at 2 µM) of the same compound?
Its nuclear beta-catenin stimulation is -0.1%.

Which fluorescence ratio [5] does the source give for Cc1ncc([N+](=O)[O-])n1CC(O)CCl (stereo not drawn) here?
Its fluorescence ratio is 0.99 (inactive).

What about the inhibition [6] of the same compound?
The inhibition was 5.94% (inactive).

What about the inhibition [7] of the same compound?
Its inhibition is 0.67% (inactive).

And the fluorescence ratio [8]?
Its fluorescence ratio is 0.99 (inactive).

And the z-score [9]?
The z-score was -0.43 (inactive).

And the nuclear beta-catenin stimulation ([3]; at 10 µM)?
Its nuclear beta-catenin stimulation is 0.8% (inactive).

What about the nuclear beta-catenin stimulation ([3]; stimulation, at 2 µM) of the same compound?
Its nuclear beta-catenin stimulation is 1.1%.
